Data on 8 compounds can be found in PubChem BioAssay.

The source made the active and inactive calls.

A short description of assay [1]: E. coli DRC41 culture turbidity changes, primary screen, E. coli filamentation inducer project, strain DRC41, OD650, 48 h (AID 1152).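 Also: E. coli MC1000 strain DRC41 lacking acrAB efflux pump and sulA.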 The note with it: E. coli DRC41 (acrAB sulA), higher = more signal, called active from +8 up or from −8 down.
A short description of assay [2]: small-molecule binders of probe aLefty1, primary screen, biochemical, small-molecule microarray, 635/667 nm fluorescence (AID 1153).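 Also: score merges spot fluorescence with signal-to-noise ratio from the scanned slide images.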 The settings on record: higher = more signal.
Assay [3] in a line: PSAC antagonists in infected red cells, primary screen, cell-based, P. falciparum Indochina, OD700, 1 h (AID 1154). The note with it: P. falciparum Indochina infected RBC osmotic lysis, higher = more signal, called active from +8 up or from −8 down.
Assay [4] can be described thus: PSAC antagonists in infected red cells, primary screen, cell-based, P. falciparum Indochina, OD700, 2 h (AID 1155).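 Also: lysis reports solute entry through the parasite surface anion channel PSAC; channel blockers reduce lysis of infected cells.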 The settings on record: P. falciparum Indochina infected erythrocytes, osmotic lysis OD700; higher = more signal, called active from +8 up or from −8 down.
The nature of assay [5]: osmotic lysis modulators in infected erythrocytes, primary screen, PSAC antagonist project, cell-based, P. falciparum Indochina, OD700, 3 h (AID 1156). The settings on record: higher = more signal, called active from +8 up or from −8 down.
A short description of assay [6]: PSAC antagonists in infected red cells, primary screen, cell-based, P. falciparum Indochina, OD700, 18 h (AID 1157). The note with it: P. falciparum Indochina infected erythrocytes, osmotic lysis OD700, 18 h; higher = more signal, called active from +8 up or from −8 down.
Assay [7] can be described thus: modulators of S6 phosphorylation in cells, primary screen, cell-based, A549, cytoblot, luminescence, serum-stimulated (AID 1158).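 Also: serum-stimulated A549 lung adenocarcinoma cells; signal is phosphorylated S6 detected by cytoblot immunostaining with HRP secondary.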 The note with it: A549 phospho-S6 cytoblot, 5 h, higher = more signal.
In assay [8] the target is NADPH oxidase 2 (Homo sapiens) (UniProt P04839). In words: NOX2-dependent H2O2 signal modulators, primary screen, NOX inhibitor project, cell-based, HEK293-NOX2, PMA-stimulated, Amplex Red fluorescence (AID 1159). Also: test concentration not given here. The note with it: 45 min, higher = more signal, called active from +8 up or from −8 down.
The target of assay [9] is NADPH oxidase 4 (Homo sapiens) (UniProt Q9NPH5). The experiment in a line: NOX4-dependent H2O2 signal modulators, primary screen, NOX inhibitor project, cell-based, HEK293-NOX4, tetracycline-induced, Amplex Red fluorescence (AID 1160). The settings on record: 45 min, higher = more signal, called active from +8 up or from −8 down.
The target in assay [10] is NADPH oxidase 5 (Homo sapiens) (UniProt Q96PH1). In words: NOX5-dependent H2O2 signal modulators, primary screen, NOX inhibitor project, cell-based, HEK293-NOX5, Amplex Red fluorescence (AID 1161). The note with it: HEK293-NOX5, ionomycin, 45 min, higher = more signal.
Assay [11] is described as follows: A549 cell viability effects, profiling panel, calcein-AM fluorescence, 48 h, basal (AID 1162). Also: test concentration not given here. The note with it: higher = more signal.
Assay [12] is described as follows: adipocyte viability effects, profiling panel, cell-based, 3T3-L1 adipocytes, calcein-AM fluorescence, 48 h, basal (AID 1163). Also: test concentration not given here. The settings on record: 3T3-L1 adipocytes viability, higher = more signal.
The nature of assay [13]: HepG2 cell viability effects, profiling panel, calcein-AM fluorescence, 48 h, basal (AID 1164). Also: test concentration not given here. The settings on record: higher = more signal.
Assay [14] is described as follows: MM1S cell viability effects, profiling panel, calcein-AM fluorescence, 48 h, basal (AID 1165).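 Also: viability of MM1S multiple myeloma cells under basal unstimulated conditions; test concentration not given here.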 The note with it: higher = more signal.
A short description of assay [15]: basal RPMI8226 viability, no added stimulus, profiling panel, cell-based, calcein-AM fluorescence, 48 h, PK04 Diversity Set (AID 1166).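 Also: cells grown under basal conditions without added stimulus; test concentration not given here.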 The settings on record: RPMI8226 myeloma viability, higher = more signal.
Assay [16] is described as follows: basal HepG2 mitochondrial membrane potential changes, profiling panel, cell-based, JC-1 fluorescence, 24 h, 100 nL compound (AID 1167). Also: test concentration not given here. The note with it: higher = more signal.
The nature of assay [17]: basal 3T3-L1 adipocyte mitochondrial potential changes, profiling panel, cell-based, JC-1 fluorescence, 3T3-L1 adipocytes, 24 h, 100 nL compound (AID 1168). Also: test concentration not given here. The note with it: JC-1 mitochondrial fluorescence, higher = more signal, called active from +8 up or from −8 down.
Assay [18] in a line: basal RPMI8226 mitochondrial membrane potential changes, profiling panel, cell-based, JC-1 fluorescence, 24 h, 100 nL compound (AID 1169). Also: test concentration not given here. The note with it: RPMI8226 myeloma, JC-1 mitochondrial potential fluorescence, higher = more signal.
The nature of assay [19]: basal MM1S mitochondrial membrane potential changes, profiling panel, cell-based, JC-1 fluorescence, 24 h, 100 nL compound (AID 1170). Also: test concentration not given here. The settings on record: higher = more signal.
The nature of assay [20]: A549 lung cancer cell viability effects, profiling panel, resazurin fluorescence, 24 h, PK04 Diversity Set (AID 1171). Also: test concentration not given here. The settings on record: higher = more signal, called active from +8 up or from −8 down.

NADPH oxidase 4 (Homo sapiens), sequence (Q9NPH5 whole entry, looked up): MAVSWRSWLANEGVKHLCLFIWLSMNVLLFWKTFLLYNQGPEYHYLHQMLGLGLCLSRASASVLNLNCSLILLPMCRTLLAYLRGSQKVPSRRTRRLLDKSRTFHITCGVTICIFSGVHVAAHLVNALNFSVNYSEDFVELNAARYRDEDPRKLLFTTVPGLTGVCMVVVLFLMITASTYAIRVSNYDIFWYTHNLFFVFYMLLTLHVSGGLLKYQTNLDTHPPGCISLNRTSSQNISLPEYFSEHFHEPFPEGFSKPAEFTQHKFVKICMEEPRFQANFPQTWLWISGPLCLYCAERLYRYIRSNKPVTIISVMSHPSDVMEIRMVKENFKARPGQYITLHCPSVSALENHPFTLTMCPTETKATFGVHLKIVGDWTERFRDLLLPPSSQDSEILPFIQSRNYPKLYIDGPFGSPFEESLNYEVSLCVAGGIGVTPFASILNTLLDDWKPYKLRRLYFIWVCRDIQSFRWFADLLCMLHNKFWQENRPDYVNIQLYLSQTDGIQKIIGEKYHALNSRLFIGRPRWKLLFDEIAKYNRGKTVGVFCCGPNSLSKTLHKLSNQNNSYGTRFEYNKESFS
NADPH oxidase 2 (Homo sapiens), sequence (P04839 whole entry, looked up): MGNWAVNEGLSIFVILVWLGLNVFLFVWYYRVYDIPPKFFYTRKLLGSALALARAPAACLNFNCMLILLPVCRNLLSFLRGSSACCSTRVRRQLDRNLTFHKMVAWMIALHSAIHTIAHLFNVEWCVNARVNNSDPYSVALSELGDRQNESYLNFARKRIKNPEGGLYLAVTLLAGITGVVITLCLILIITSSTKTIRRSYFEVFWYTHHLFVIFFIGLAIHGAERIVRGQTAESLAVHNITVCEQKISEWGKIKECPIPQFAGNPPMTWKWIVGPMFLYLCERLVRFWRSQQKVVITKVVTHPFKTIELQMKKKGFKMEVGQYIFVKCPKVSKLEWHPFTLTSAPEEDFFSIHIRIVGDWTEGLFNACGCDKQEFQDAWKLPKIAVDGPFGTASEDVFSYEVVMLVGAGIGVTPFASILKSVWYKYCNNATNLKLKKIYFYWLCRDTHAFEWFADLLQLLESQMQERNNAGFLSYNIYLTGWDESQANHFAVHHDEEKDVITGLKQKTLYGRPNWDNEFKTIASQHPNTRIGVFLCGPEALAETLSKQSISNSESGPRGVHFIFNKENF
NADPH oxidase 5 (Homo sapiens), sequence (Q96PH1 whole entry, looked up): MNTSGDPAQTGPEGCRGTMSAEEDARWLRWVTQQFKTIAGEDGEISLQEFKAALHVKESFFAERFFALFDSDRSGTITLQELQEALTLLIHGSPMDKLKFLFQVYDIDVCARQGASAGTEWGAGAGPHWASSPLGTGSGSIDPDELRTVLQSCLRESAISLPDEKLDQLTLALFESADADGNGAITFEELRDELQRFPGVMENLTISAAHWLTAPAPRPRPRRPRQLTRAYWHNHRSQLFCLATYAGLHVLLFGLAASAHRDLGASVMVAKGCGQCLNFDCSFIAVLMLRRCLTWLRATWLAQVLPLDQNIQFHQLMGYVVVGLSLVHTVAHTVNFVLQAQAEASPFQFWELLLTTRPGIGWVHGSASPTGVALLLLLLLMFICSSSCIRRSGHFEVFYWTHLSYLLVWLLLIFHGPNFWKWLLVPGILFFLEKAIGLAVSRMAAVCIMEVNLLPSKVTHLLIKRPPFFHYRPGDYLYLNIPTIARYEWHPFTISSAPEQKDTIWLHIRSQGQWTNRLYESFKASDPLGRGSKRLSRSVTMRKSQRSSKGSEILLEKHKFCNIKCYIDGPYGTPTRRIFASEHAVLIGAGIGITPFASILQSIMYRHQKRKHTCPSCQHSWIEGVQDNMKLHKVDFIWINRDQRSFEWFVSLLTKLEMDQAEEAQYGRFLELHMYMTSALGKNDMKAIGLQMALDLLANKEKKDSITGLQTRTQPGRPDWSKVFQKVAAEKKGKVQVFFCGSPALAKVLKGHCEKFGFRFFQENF

With `CC1CC/C=C\[C@H]2OC34C=CCN(c5ccc(Cl)cc5)C(=O)[C@H]3N(CCO)C(=O)[C@]4(C)C2C(=O)O1` (stereo not given in full), the z-score in [1] is -0.209 (inactive); in assay [3], 2.73 (inactive); in [4], 0.402 (inactive); in assay [5] it was 0.0852 (inactive); in [6], 0.382 (inactive); in assay [7] it was 1.13. Besides, the z-score in assay [8] is 1.66 (inactive); in assay [9] it was 0.741 (inactive); in [10], 3.16; in assay [11], -0.562; in [12], 0.594; in assay [13], 0.107. In addition, the z-score in [14] is 0.246; in assay [15], 0.0105; in [16] it was -0.472; in assay [17], -0.54 (inactive); in assay [18], 0.27; in assay [19], 2.04. In assay [20], the z-score was -0.428 (inactive). Further, in [2], the composite z-score is -0.485.
As to `O=C1C2C=CC(C(O)c3c(F)cccc3Cl)N(Nc3ccccc3)C2C(=O)N1c1ccccc1` (stereo not given), the z-score is -0.0623 (inactive) in assay [1]; 18.7 (active) in [3]; 3.73 (inactive) in assay [4]; 0.419 (inactive) in assay [5]; 1.93 (inactive) in assay [6]; -0.458 in [7]. Besides, the z-score in assay [8] is -1.69 (inactive); in assay [9] it was -3.01 (inactive); in assay [10], -2.42; in [11] it was 1.14; in [12], -1.4; in assay [13], 0.309. Also, the z-score in [14] is -0.474; in assay [15] it was 0.474; in assay [16] it was -1.41; in assay [17] it was 0.455 (inactive); in assay [18], -0.235; in assay [19] it was -0.488. Further, the z-score in [20] was -0.0768 (inactive). Further, the composite z-score in [2] was 0.547.
As for `COC(=O)[C@@]1(Cc2ccccc2)[C@H]2c3cc(C(=O)N4CCCC4)n(Cc4nc5ccccc5[nH]4)c3C[C@H]2CN1C(=O)c1ccccc1`, the z-score in assay [1] was -1.31 (inactive); in assay [3], 3.2 (inactive); in assay [4] it was 0.541 (inactive); in assay [5] it was 2.65 (inactive); in assay [6], 0.959 (inactive); in assay [7] it was -0.25. For the same compound, the z-score is 0.311 (inactive) in [8]; -0.142 (inactive) in [9]; -3 in assay [10]; -0.579 in assay [11]; 0.887 in assay [12]; -0.537 in [13]. Also, the z-score in [14] is -2.39; in assay [15] it was -2.19; in [16], 1.73; in [17] it was -0.807 (inactive); in assay [18], -0.863; in assay [19] it was -0.81. Besides, the z-score in [20] is -0.178 (inactive). Besides, the composite z-score in assay [2] came out at 1.06.
Take `CCOC(=O)C[C@H]1[C@H](OC(=O)c2cc3ccccc3oc2=O)[C@@H](NC(=O)Cc2ccc(OC)cc2)c2cc(OCCCO)ccc2N1C(=O)c1ccccc1`: the z-score in [1] is 0.386 (inactive); in assay [3] it was 0.743 (inactive); in [4], -1.44 (inactive); in [5], 0.776 (inactive); in assay [6], -2.76 (inactive); in assay [7], 1.03. The z-score is -0.569 (inactive) in assay [8]; -0.523 (inactive) in assay [9]; -0.286 in assay [10]; -0.172 in [11]; 2.17 in assay [12]; -0.56 in [13]. In addition, the z-score in assay [14] was -0.0168; in assay [15], -0.606; in [16] it was -0.412; in assay [17], -0.111 (inactive); in [18] it was -0.135; in [19], -0.244. Also, the z-score in [20] was -0.714 (inactive). For the same compound, the composite z-score in assay [2] was 0.0942.
With `O=C1OCCC/C=C\[C@H]2OC34C=CCN(Cn5nnc6ccccc65)C(=O)[C@H]3N(CCCCCCO)C(=O)[C@@H]4C12` (stereo not given in full), the z-score was 3.64 (inactive) in [1]; 3.95 (inactive) in assay [3]; -0.392 (inactive) in assay [4]; -0.193 (inactive) in assay [5]; -0.677 (inactive) in assay [6]; 2.58 in assay [7]. Besides, the z-score in [8] was 1.15 (inactive); in assay [9], 0.377 (inactive); in [10], 2.11; in assay [11] it was 1.06; in [12], 0.469; in [13] it was 1.42. The z-score in [14] is 1.8; in assay [15], -0.0474; in [16], 0.733; in assay [17], 0.932 (inactive); in [18], -0.263; in [19], -1.14. Also, in [20], the z-score is 0.818 (inactive). The composite z-score in assay [2] was -0.481.
On to `CCCCCN1CC=CC23O[C@@H]4/C=C\CCCOC(=O)C4[C@H]2C(=O)N(C(CO)C(C)C)[C@@H]3C1=O` (stereo not given in full), for which the z-score in [1] was 1.52 (inactive); in [3], 0.724 (inactive); in [4], 0.264 (inactive); in [5], 0.29 (inactive); in assay [6], 0.0866 (inactive); in assay [7] it was 0.0595. Further, the z-score is 1.59 (inactive) in assay [8]; 0.481 (inactive) in [9]; 2.17 in assay [10]; -0.436 in assay [11]; 0.737 in [12]; -1.05 in assay [13]. In addition, the z-score in assay [14] is 0.693; in assay [15], 0.108; in [16], -0.335; in [17], -0.0791 (inactive); in assay [18], 0.0204; in assay [19], -0.407. Besides, the z-score in [20] was 0.534 (inactive). Besides, the composite z-score in [2] was -0.113.
With `C=CCOC(=O)[C@H]1[C@@H]2C(=O)O[C@@H](c3ccccc3)[C@@H](c3ccccc3)N2[C@@H](c2ccc(OCCOC(=O)[C@@H]3C[C@@H]4C(=O)N[C@@H](CCCCN(C)C)C(=O)N4[C@@H]3c3ccc(O)cc3)cc2)[C@]12C(=O)Nc1ccc(I)cc12`, the z-score in assay [1] was -0.785 (inactive); in [3] it was -0.117 (inactive); in [4], 1.39 (inactive); in [5], 5.33 (inactive); in [6], 0.448 (inactive); in assay [7] it was -0.724. Besides, the z-score was 1.41 (inactive) in [8]; 0.74 (inactive) in [9]; -0.496 in assay [10]; -0.508 in assay [11]; -0.523 in [12]; -0.222 in [13]. Also, the z-score in assay [14] was -0.397; in assay [15], -0.449; in [16], -1.65; in assay [17] it was 0.832 (inactive); in assay [18], -0.7; in [19] it was -1.6. Besides, the z-score in assay [20] is 0.183 (inactive). The compound also had a composite z-score in assay [2] of -0.15.
As for `C[N+](C)(C)CCCC[C@@H]1NC(=O)[C@@H]2C[C@H](C(=O)NCCCCCN)[C@H](c3cccc(OCCO)c3)N2C1=O`, the z-score was -0.272 (inactive) in assay [1]; 1.85 (inactive) in [3]; 0.508 (inactive) in [4]; 0.214 (inactive) in [5]; 0.129 (inactive) in assay [6]; -0.0726 in assay [7]. The z-score was 0.79 (inactive) in [8]; 0.289 (inactive) in assay [9]; 1.54 in assay [10]; 1.53 in assay [11]; 0.698 in [12]; 1.45 in assay [13]. The z-score in assay [14] is 0.423; in assay [15], 0.16; in assay [16], 1.03; in assay [17], -0.117 (inactive); in [18], 0.0947; in assay [19], -0.198. In addition, the z-score in [20] was 0.0718 (inactive). In assay [2], this compound yielded a composite z-score of -0.0412.
